Active and inactive are the calls of the source.
What was measured:
[1] = E. coli DRC41 culture turbidity changes, primary screen, E. coli filamentation inducer project, strain DRC41, OD650, 48 h (AID 1152);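 further: E. coli MC1000 strain DRC41 lacking acrAB efflux pump and sulA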; details: E. coli DRC41 (acrAB sulA), higher = more signal, called active from +8 up or from −8 down
[2] = small-molecule binders of probe aLefty1, primary screen, biochemical, small-molecule microarray, 635/667 nm fluorescence (AID 1153); details: higher = more signal;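 further: score merges spot fluorescence with signal-to-noise ratio from the scanned slide images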
[3] = PSAC antagonists in infected red cells, primary screen, cell-based, P. falciparum Indochina, OD700, 1 h (AID 1154); details: P. falciparum Indochina infected RBC osmotic lysis, higher = more signal, called active from +8 up or from −8 down
[4] = PSAC antagonists in infected red cells, primary screen, cell-based, P. falciparum Indochina, OD700, 2 h (AID 1155);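 further: lysis reports solute entry through the parasite surface anion channel PSAC; channel blockers reduce lysis of infected cells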; details: P. falciparum Indochina infected erythrocytes, osmotic lysis OD700; higher = more signal, called active from +8 up or from −8 down
[5] = osmotic lysis modulators in infected erythrocytes, primary screen, PSAC antagonist project, cell-based, P. falciparum Indochina, OD700, 3 h (AID 1156); details: higher = more signal, called active from +8 up or from −8 down
[6] = PSAC antagonists in infected red cells, primary screen, cell-based, P. falciparum Indochina, OD700, 18 h (AID 1157); details: P. falciparum Indochina infected erythrocytes, osmotic lysis OD700, 18 h; higher = more signal, called active from +8 up or from −8 down
[7] = modulators of S6 phosphorylation in cells, primary screen, cell-based, A549, cytoblot, luminescence, serum-stimulated (AID 1158); details: A549 phospho-S6 cytoblot, 5 h, higher = more signal;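 further: serum-stimulated A549 lung adenocarcinoma cells; signal is phosphorylated S6 detected by cytoblot immunostaining with HRP secondary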
[8] = molecular target: NADPH oxidase 2 (Homo sapiens) (UniProt P04839); test: NOX2-dependent H2O2 signal modulators, primary screen, NOX inhibitor project, cell-based, HEK293-NOX2, PMA-stimulated, Amplex Red fluorescence (AID 1159); details: 45 min, higher = more signal, called active from +8 up or from −8 down; further: test concentration not given here
Sequence of NADPH oxidase 2 (Homo sapiens) (P04839 whole entry, looked up): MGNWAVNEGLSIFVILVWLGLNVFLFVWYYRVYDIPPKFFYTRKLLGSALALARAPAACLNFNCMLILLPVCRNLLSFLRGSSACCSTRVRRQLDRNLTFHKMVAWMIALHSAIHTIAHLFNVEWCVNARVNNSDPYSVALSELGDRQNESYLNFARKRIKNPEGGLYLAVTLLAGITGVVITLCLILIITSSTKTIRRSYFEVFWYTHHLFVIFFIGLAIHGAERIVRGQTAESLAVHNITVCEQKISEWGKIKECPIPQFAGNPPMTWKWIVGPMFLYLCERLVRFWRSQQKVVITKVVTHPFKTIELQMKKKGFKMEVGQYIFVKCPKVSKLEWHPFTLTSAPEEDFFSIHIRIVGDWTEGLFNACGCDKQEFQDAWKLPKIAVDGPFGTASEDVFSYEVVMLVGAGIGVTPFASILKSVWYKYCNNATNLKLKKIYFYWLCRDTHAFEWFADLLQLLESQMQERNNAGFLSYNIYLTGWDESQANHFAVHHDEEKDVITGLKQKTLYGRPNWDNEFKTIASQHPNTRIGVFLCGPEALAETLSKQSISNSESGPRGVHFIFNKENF

[9] = molecular target: NADPH oxidase 4 (Homo sapiens) (UniProt Q9NPH5); test: NOX4-dependent H2O2 signal modulators, primary screen, NOX inhibitor project, cell-based, HEK293-NOX4, tetracycline-induced, Amplex Red fluorescence (AID 1160); details: 45 min, higher = more signal, called active from +8 up or from −8 down
Sequence of NADPH oxidase 4 (Homo sapiens) (Q9NPH5 whole entry, looked up): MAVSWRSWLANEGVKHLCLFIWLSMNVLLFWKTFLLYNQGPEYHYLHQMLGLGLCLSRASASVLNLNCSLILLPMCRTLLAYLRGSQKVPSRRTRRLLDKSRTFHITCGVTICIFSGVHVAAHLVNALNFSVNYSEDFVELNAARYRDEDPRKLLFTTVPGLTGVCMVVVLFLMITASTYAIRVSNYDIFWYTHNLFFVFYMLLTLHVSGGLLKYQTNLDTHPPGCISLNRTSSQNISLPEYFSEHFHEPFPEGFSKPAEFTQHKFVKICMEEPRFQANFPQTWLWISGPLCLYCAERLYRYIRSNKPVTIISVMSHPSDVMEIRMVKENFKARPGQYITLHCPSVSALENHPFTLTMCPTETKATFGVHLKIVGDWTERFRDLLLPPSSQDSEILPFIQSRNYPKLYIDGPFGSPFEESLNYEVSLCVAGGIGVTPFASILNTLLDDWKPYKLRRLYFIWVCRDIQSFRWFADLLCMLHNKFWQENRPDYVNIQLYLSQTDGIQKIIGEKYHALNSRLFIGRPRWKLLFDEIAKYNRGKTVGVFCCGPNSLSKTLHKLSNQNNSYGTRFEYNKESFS

[10] = molecular target: NADPH oxidase 5 (Homo sapiens) (UniProt Q96PH1); test: NOX5-dependent H2O2 signal modulators, primary screen, NOX inhibitor project, cell-based, HEK293-NOX5, Amplex Red fluorescence (AID 1161); details: HEK293-NOX5, ionomycin, 45 min, higher = more signal
Sequence of NADPH oxidase 5 (Homo sapiens) (Q96PH1 whole entry, looked up): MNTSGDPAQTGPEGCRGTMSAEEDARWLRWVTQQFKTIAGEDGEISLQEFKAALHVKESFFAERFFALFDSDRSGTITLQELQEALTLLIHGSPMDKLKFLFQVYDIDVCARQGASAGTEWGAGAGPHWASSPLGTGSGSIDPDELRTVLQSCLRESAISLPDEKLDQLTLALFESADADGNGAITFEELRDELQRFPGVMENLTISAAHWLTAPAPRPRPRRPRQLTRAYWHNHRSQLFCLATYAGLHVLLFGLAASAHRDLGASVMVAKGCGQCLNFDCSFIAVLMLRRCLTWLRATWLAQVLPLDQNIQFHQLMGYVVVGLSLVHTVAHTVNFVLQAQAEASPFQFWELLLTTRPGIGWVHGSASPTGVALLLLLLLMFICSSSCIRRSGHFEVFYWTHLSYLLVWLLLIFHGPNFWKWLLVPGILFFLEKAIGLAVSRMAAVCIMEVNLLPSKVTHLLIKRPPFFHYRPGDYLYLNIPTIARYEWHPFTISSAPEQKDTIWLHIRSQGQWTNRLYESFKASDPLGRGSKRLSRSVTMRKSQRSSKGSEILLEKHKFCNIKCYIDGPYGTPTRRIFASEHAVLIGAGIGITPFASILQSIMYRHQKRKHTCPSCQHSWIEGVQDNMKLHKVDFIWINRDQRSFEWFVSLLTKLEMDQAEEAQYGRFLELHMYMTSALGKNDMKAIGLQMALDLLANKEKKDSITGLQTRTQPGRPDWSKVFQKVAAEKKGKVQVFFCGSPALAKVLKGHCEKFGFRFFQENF

[11] = A549 cell viability effects, profiling panel, calcein-AM fluorescence, 48 h, basal (AID 1162); details: higher = more signal; further: test concentration not given here
[12] = adipocyte viability effects, profiling panel, cell-based, 3T3-L1 adipocytes, calcein-AM fluorescence, 48 h, basal (AID 1163); details: 3T3-L1 adipocytes viability, higher = more signal; further: test concentration not given here
[13] = HepG2 cell viability effects, profiling panel, calcein-AM fluorescence, 48 h, basal (AID 1164); details: higher = more signal; further: test concentration not given here
[14] = MM1S cell viability effects, profiling panel, calcein-AM fluorescence, 48 h, basal (AID 1165); details: higher = more signal;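 further: viability of MM1S multiple myeloma cells under basal unstimulated conditions; test concentration not given here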
[15] = basal RPMI8226 viability, no added stimulus, profiling panel, cell-based, calcein-AM fluorescence, 48 h, PK04 Diversity Set (AID 1166); details: RPMI8226 myeloma viability, higher = more signal;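 further: cells grown under basal conditions without added stimulus; test concentration not given here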
[16] = basal HepG2 mitochondrial membrane potential changes, profiling panel, cell-based, JC-1 fluorescence, 24 h, 100 nL compound (AID 1167); details: higher = more signal; further: test concentration not given here
[17] = basal 3T3-L1 adipocyte mitochondrial potential changes, profiling panel, cell-based, JC-1 fluorescence, 3T3-L1 adipocytes, 24 h, 100 nL compound (AID 1168); details: JC-1 mitochondrial fluorescence, higher = more signal, called active from +8 up or from −8 down; further: test concentration not given here
[18] = basal RPMI8226 mitochondrial membrane potential changes, profiling panel, cell-based, JC-1 fluorescence, 24 h, 100 nL compound (AID 1169); details: RPMI8226 myeloma, JC-1 mitochondrial potential fluorescence, higher = more signal; further: test concentration not given here
[19] = basal MM1S mitochondrial membrane potential changes, profiling panel, cell-based, JC-1 fluorescence, 24 h, 100 nL compound (AID 1170); details: higher = more signal; further: test concentration not given here
[20] = A549 lung cancer cell viability effects, profiling panel, resazurin fluorescence, 24 h, PK04 Diversity Set (AID 1171); details: higher = more signal, called active from +8 up or from −8 down; further: test concentration not given here

| Compound | z-score [1] | composite z-score [2] | z-score [3] | z-score [4] | z-score [5] | z-score [6] | z-score [7] | z-score [8] | z-score [9] | z-score [10] | z-score [11] | z-score [12] | z-score [13] | z-score [14] | z-score [15] | z-score [16] | z-score [17] | z-score [18] | z-score [19] | z-score [20] |
| --- | --- | --- | --- | --- | --- | --- | --- | --- | --- | --- | --- | --- | --- | --- | --- | --- | --- | --- | --- | --- |
| C=C(COC)/C(=C/C[C@H](OC(=O)c1ccncc1)c1ccc(OCCO)cc1)c1cc(C(=O)OC)ccc1OC | 1.79 (inactive) | 0.0999 | 21.4 (active) | 2.24 (inactive) | 2.31 (inactive) | -1.02 (inactive) | 0.876 | -3.16 (inactive) | -1.49 (inactive) | -2.53 | -0.313 | 1.7 | -0.842 | -1.18 | -0.443 | 1.37 | -0.4 (inactive) | 0.368 | 0.0527 | 1.29 (inactive) |
| COC(=O)[C@@]1(Cc2ccc(OC)cc2)[C@H]2c3cc(C(=O)N4CCCC4)n(CCc4ccc(OC)c(Br)c4)c3C[C@H]2CN1C(=O)c1ccccc1 | -0.536 (inactive) | 0.291 | 2.64 (inactive) | 0.809 (inactive) | -0.0758 (inactive) | 0.568 (inactive) | 0.348 | 0.798 (inactive) | 0.0418 (inactive) | -0.759 | -0.572 | -0.3 | 0.347 | -0.245 | -1.51 | 2.24 | -0.641 (inactive) | -0.767 | -0.569 | 0.568 (inactive) |
| COCC(=C=CC[C@@H](O)c1ccc(OCCO)cc1)C[C@@H](O)COCc1ccccc1 | 1.81 (inactive) | 0.0299 | 7.41 (inactive) | 0.416 (inactive) | 0.766 (inactive) | -0.756 (inactive) | 2.43 | -1.16 (inactive) | -0.479 (inactive) | -2.03 | 0.517 | 0.657 | 0.712 | 0.105 | 0.0253 | -1.77 | 0.914 (inactive) | -0.725 | -1.03 | 0.583 (inactive) |
| C=CCC(OC(C)=O)[C@@H]1[C@@H](N(Cc2ccc(-c3cccc(C(F)(F)F)c3)o2)C(=O)c2cccc3ccccc23)c2cc(OCCCO)ccc2N1C(=O)c1ccc2ccccc2n1 (stereo not given in full) | -0.855 (inactive) | 0.007 | 0.706 (inactive) | -0.342 (inactive) | 1.32 (inactive) | 0.139 (inactive) | 0.2 | -3.37 (inactive) | -1.17 (inactive) | -0.606 | -0.16 | 0.953 | -0.0619 | -0.142 | -2.18 | 2.43 | -0.637 (inactive) | 0.307 | 0.582 | -0.871 (inactive) |
| N#Cc1ccc(C(O)C2C=CC3C(=O)NC(=O)C3N2Nc2ccccn2)cc1 (stereo not given) | 0.261 (inactive) | 0.0341 | 0.104 (inactive) | -0.88 (inactive) | -0.138 (inactive) | -1.01 (inactive) | -0.0329 | -1.73 (inactive) | -2.92 (inactive) | -1.67 | 0.517 | -0.239 | 1.43 | 0.435 | -0.792 | -0.183 | -0.277 (inactive) | 0.274 | -0.839 | -1.36 (inactive) |
| CO[C@H]1O[C@H](CO)[C@@H](OC(=O)Nc2ccccc2)[C@@H]2OC(=O)[C@H](Cc3ccccc3)C/C=C/C[C@@H](Cc3ccccc3)C(=O)O[C@@H]12 | 0.863 (inactive) | 0.302 | 10.1 (active) | 0.342 (inactive) | -1.91 (inactive) | -0.681 (inactive) | 1.31 | -3.35 (inactive) | -0.599 (inactive) | -1.57 | -0.152 | 0.385 | 0.358 | -1.22 | -2.46 | -0.928 | 0.799 (inactive) | -0.865 | -1.45 | -2.94 (inactive) |
| CCCCC(O)C1C=CC2C(=O)NC(=O)C2N1Nc1ccc(Cl)cc1Cl (stereo not given) | -1.73 (inactive) | 0.396 | 2.42 (inactive) | 1.53 (inactive) | 0.39 (inactive) | 0.998 (inactive) | -0.787 | -0.461 (inactive) | -5.64 (inactive) | -3.41 | -1.99 | 0.266 | -2.39 | -1.55 | -2.27 | -2.38 | -0.831 (inactive) | -0.64 | 0.724 | -1.99 (inactive) |
| NC(=O)NCC#Cc1ccc2c(c1)[C@]1(C(=O)N2)[C@H](C(=O)Nc2nc3ccccc3s2)[C@H]2C(=O)O[C@H](c3ccccc3)[C@H](c3ccccc3)N2[C@@H]1c1ccc(OCCO)cc1 | 0.197 (inactive) | 0.309 | 1.93 (inactive) | 1.1 (inactive) | -0.166 (inactive) | 0.737 (inactive) | 0.169 | 0.681 (inactive) | 0.611 (inactive) | 0.715 | -0.163 | 0.466 | -1.43 | -0.231 | -0.349 | -3.18 | 0.272 (inactive) | -1.14 | -1.88 | 0.767 (inactive) |
| COCCn1c(C(=O)N2CCCC2)cc2c1C[C@H]1CN(C(=O)c3ccccc3)[C@@](Cc3ccccc3)(C(=O)OC)[C@@H]21 | -0.91 (inactive) | 1.46 | 1.46 (inactive) | 0.103 (inactive) | 1.98 (inactive) | 1.01 (inactive) | 1.09 | 0.582 (inactive) | -0.6 (inactive) | -3.94 | -1.94 | -0.239 | -0.768 | 0.0841 | -1.37 | 0.678 | -0.416 (inactive) | -0.803 | -0.688 | -0.0413 (inactive) |

— PubChem BioAssay
